Assay results from PubChem BioAssay AID1159580 (chemical genetic matrix, 2015).
Hit rate of the full screen: of about 5,500 compounds, about 2,000 (36%) were called active. Another 18% or so got no clear call; they are omitted. Rule as the data show it: active = normalized growth mostly below about 0.91 (no sharp cut-off); inconclusive = no clear call, values can overlap the other calls; inactive = mostly above about 0.92. This is one part of the list.

Test: chemical genetic growth profiling, strain panel (AID 1159580);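 also: tested at 20 µM; growth read once vehicle control cultures reached saturation at 30 °C; 1 = growth at the plate median or of vehicle wells; lower values mean less growth of the strain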
Conditions: S. cerevisiae deletion strains, growth OD
[1] = locus YAL013W, strain DEP1, hits give low values
[2] = locus YDL101C, strain DUN1, hits give low values
[3] = locus YDR150W, strain NUM1, hits give low values
[4] = locus YHR030C, strain SLT2, hits give low values
[5] = locus YJR075W, strain HOC1, hits give low values
[6] = locus YMR263W, strain SAP30, hits give low values
[7] = locus YNL153C, strain GIM3, hits give low values

Measured: normalized growth

COc1ccc(NC(=O)C(C)c2ccc(CC(C)C)cc2)cc1 (configuration not stated)
active: locus YBR229C, strain ROT2, hits give low values 0.897 | locus YCL061C, strain MRC1, hits give low values 0.848 | locus YGR078C, strain PAC10, hits give low values 0.886 | locus YHR087W, strain rtc3, hits give low values 0.824 | locus YJR043C, strain POL32, hits give low values 0.907 | [5] 0.804 | locus YKL190W, strain CNB1, hits give low values 0.914 | locus YLR039C, strain RIC1, hits give low values 0.527 | locus YLR262C, strain YPT6, hits give low values 0.46 | locus YMR219W, strain ESC1, hits give low values 0.94 | locus YNR030W, strain Alg12, hits give low values 0.872 | locus YPL241C, strain CIN2, hits give low values 0.858
inactive: [1] 0.976 | [2] 0.956 | locus YDL134C, strain PPH21, hits give low values 0.965 | [3] 0.91 | locus YEL061C, strain CIN8, hits give low values 0.943 | [4] 0.916 | locus YLR058C, strain SHM2 (second series), hits give low values 0.974 | locus YLR085C, strain ARP6, hits give low values 0.878 | locus YML094W, strain GIM5, hits give low values 0.903 | [6] 0.963 | locus YMR307W, strain GAS1, hits give low values 0.774 | [7] 0.932 | locus YNL298W, strain CLA4 (second series), hits give low values 0.937 | locus YNL322C, strain KRE1, hits give low values 0.967 | locus YPL055C, strain LGE1, hits give low values 0.838 | locus YPR135W, strain CTF4, hits give low values 0.855

CN1C2CCC1CC(NC(=O)c1nn(C)c3ccccc13)C2 (configuration not stated)
inactive: [1] 1.02 | locus YAL040C, strain CLN3, hits give low values 1.01 | locus YCL061C, strain MRC1 (second series), hits give low values 1.01 | [3] 1 | locus YDR363W, strain ESC2, hits give low values 1 | locus YER002W, strain NOP16, hits give low values 0.992 | [5] 1.01 | [6] 0.999 | locus YNL128W, strain TEP1, hits give low values 0.987 | [7] 0.999 | locus YNL175C, strain NOP13, hits give low values 1.01 | locus YNL197C, strain WHI3, hits give low values 1.01 | locus YNL224C, strain SQS1, hits give low values 1 | locus YOR083W, strain WHI5 (second series), hits give low values 1.02

CC(C)Cc1ccc(C(C)C(=O)Nc2nn(C)c3ccccc23)cc1 (configuration not stated)
inactive: locus YAR019C, strain CDC15, hits give low values 0.993 | locus YBL105C, strain PKC1, hits give low values 0.986 | locus YBR135W, strain CKS1, hits give low values 0.974 | locus YBR136W, strain MEC1, hits give low values 0.99 | locus YBR160W, strain CDC28, hits give low values 0.984 | locus YDL017W, strain CDC7, hits give low values 0.967 | locus YDL028C, strain MPS1, hits give low values 0.997 | [2] 0.993 | locus YDL108W, strain KIN28, hits give low values 0.992 | locus YDL132W, strain cdc53, hits give low values 0.998 | locus YDL214C, strain PRR2, hits give low values 0.931 | locus YDR054C, strain cdc34, hits give low values 0.968 | locus YDR226W, strain ADK1, hits give low values 0.991 | locus YDR477W, strain SNF1, hits give low values 0.932 | locus YER123W, strain YCK3, hits give low values 0.922 | locus YER133W, strain GLC7, hits give low values 0.945 | locus YFL009W, strain cdc4, hits give low values 0.985 | locus YFL029C, strain CAK1, hits give low values 0.994 | locus YFR003C, strain YPI1, hits give low values 0.993 | locus YFR019W, strain FAB1, hits give low values 0.962 | locus YFR028C, strain CDC14, hits give low values 0.988 | locus YGR040W, strain KSS1, hits give low values 0.915 | locus YGR052W, strain FMP48, hits give low values 0.983 | locus YGR092W, strain DBF2, hits give low values 0.931 | [4] 0.944 | locus YHR079C, strain IRE1, hits give low values 0.945 | locus YHR082C, strain KSP1, hits give low values 0.94 | locus YHR205W, strain SCH9, hits give low values 0.909 | locus YIL147C, strain SLN1, hits give low values 0.989 | locus YJL095W, strain BCK1, hits give low values 0.965 | locus YJL128C, strain PBS2, hits give low values 0.948 | locus YJL157C, strain FAR1, hits give low values 0.942 | locus YJR016C, strain ILV3, hits give low values 0.99 | locus YJR066W, strain TOR1 (second series), hits give low values 0.902 | locus YJR066W, strain TOR1, hits give low values 0.982 | locus YKL048C, strain ELM1, hits give low values 0.965 | locus YKL067W, strain YNK1, hits give low values 0.939 | locus YKL101W, strain HSL1, hits give low values 0.933 | locus YKL193C, strain SDS22, hits give low values 0.975 | locus YKL203C, strain TOR2, hits give low values 0.981 | locus YLR133W, strain CKI1, hits give low values 0.93 | locus YLR403W, strain SFP1, hits give low values 0.772 | locus YML070W, strain DAK1, hits give low values 0.918 | locus YMR001C, strain CDC5, hits give low values 0.973 | locus YMR205C, strain PFK2 (second series), hits give low values 0.928 | locus YMR277W, strain FCP1, hits give low values 0.975 | locus YNL006W, strain LST8, hits give low values 0.993 | locus YNL020C, strain ARK1, hits give low values 0.935 | locus YNL161W, strain CBK1, hits give low values 0.991 | locus YNL183C, strain NPR1, hits give low values 0.927 | locus YNL207W, strain RIO2, hits give low values 0.976 | locus YNL222W, strain SSU72, hits give low values 0.99 | locus YNL307C, strain MCK1 (second series), hits give low values 0.944 | locus YOL078W, strain AVO1, hits give low values 0.987 | locus YOL136C, strain PFK27, hits give low values 0.916 | locus YOR061W, strain CKA2, hits give low values 0.938 | locus YOR119C, strain RIO1, hits give low values 0.988 | locus YOR231W, strain MKK1, hits give low values 0.896 | locus YOR329C, strain SCD5, hits give low values 0.99 | locus YPL031C, strain PHO85, hits give low values 0.941 | locus YPL153C, strain RAD53, hits give low values 0.934 | locus YPL204W, strain HRR25, hits give low values 0.906 | locus YPL209C, strain IPL1, hits give low values 0.982 | locus YPL256C, strain CLN2, hits give low values 0.88 | locus YPR025C, strain CCL1, hits give low values 0.986 | locus YPR106W, strain ISR1, hits give low values 0.979 | locus YPR111W, strain DBF20, hits give low values 0.955 | strain NNK1, hits give low values 0.98 | strain TSCII, hits give low values 0.992
active: locus YLR113W, strain HOG1, hits give low values 0.855
